Measured values taken from PubChem BioAssay.
A number with no mark means an inactive call. No rule for the calls is given here.

target: Pantothenate synthetase (Mycobacterium tuberculosis (strain ATCC 25618 / H37Rv)) (UniProt P9WIL5); assay: Recombinant Mtb pantothenate synthetase (PanC) inhibitors, coupled enzyme, confirmatory (AID 375); conditions: coupled enzyme assay; at 10 µM, hits give high values;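 also: 0% = full reaction with vehicle and 100% = no enzyme background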
Sequence (P9WIL5 whole entry, looked up): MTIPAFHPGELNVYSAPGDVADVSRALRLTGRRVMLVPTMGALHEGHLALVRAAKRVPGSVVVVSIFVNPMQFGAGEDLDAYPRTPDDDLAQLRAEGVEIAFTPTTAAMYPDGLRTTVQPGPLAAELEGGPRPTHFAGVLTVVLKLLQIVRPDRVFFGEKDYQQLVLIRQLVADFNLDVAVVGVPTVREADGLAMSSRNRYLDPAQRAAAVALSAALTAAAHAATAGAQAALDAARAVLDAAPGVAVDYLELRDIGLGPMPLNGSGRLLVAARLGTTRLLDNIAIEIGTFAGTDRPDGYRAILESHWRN

| Structure (SMILES) | inhibition [%] |
| --- | --- |
| CCOC(=O)Cn1c(CN(C)Cc2ccccc2)nc2c1c(=O)n(C)c(=O)n2C | 5 |
| COc1ccc(CNC(=O)CCc2nc(-c3ccccc3F)no2)c(OC)c1 | 0 |
| CCN(CC)CCn1c(OC)cc(=O)[nH]c1=O | 0 |
| CCOc1ccc(-c2nnc(SCC(=O)N3CCN(c4ccccc4)CC3)o2)cc1 | 0 |
| CCCCN(CC)S(=O)(=O)c1ccc2c(c1)CCCN2C(C)=O | 6 |
| CC(NC(=O)COc1ccccc1)C(=O)NC1=NCCS1 (stereo not given) | 0 |
| COC(=O)c1cc(S(=O)(=O)N2CCC(C)CC2)ccc1F | 6 |
| O=C(c1cccc2c1C(=O)N(Cc1cccnc1)C2)N1CCN(c2ccccc2)CC1 | 8 |
| COc1ccc(-c2nnnn2C)cc1S(=O)(=O)NCc1ccccc1 | 1 |
| Cc1nnc(SCCn2c(N3CC(C)CC(C)C3)nc3c2c(=O)n(C)c(=O)n3C)s1 (stereo not given) | 0 |
| COc1ccc(OC)c(NC(=O)CSc2nnc(Cc3cccn3C)n2-c2ccc(F)cc2)c1 | 0 |
| N#Cc1cc2ccccc2nc1SCC(=O)Nc1ccccc1N1CCOCC1 | 0 |
| Cc1cccc(N2C(=O)CC(Sc3nc(C)c4c(n3)CCCC4)C2=O)c1 (stereo not given) | 0 |
| Cc1cc2oc(C(=O)NC3CCS(=O)(=O)C3)c(C)c2cc1C (stereo not given) | 0 |
| O=C(CNS(=O)(=O)c1ccc(Br)s1)N1CCN(c2ncccn2)CC1 | 0 |
| CCn1c(SCC(=O)Nc2ccc3c(c2)OCO3)nnc1-c1cnccn1 | 0 |
| O=C(CCSc1nc(-c2ccco2)cc(C(F)(F)F)n1)Nc1ccc2c(c1)OCO2 | 0 |
| CCN1CCN(c2c(Cl)cccc2NC(=O)c2ccc3c(c2)OCCO3)CC1 | 0 |
| COc1cccc(-c2nc(-c3ccc(NC(=O)Cc4ccccc4OC)cc3)no2)c1 | 11 |
| COc1nnc(-c2ccc(C)c(S(=O)(=O)NCCO)c2)c2ccccc12 | 3 |

| Structure (SMILES) | inhibition [%] |
| --- | --- |
| Cc1ccc(NC(=O)CCC(=O)OCC(F)(F)C(F)F)cc1 | 0 |
| O=S(=O)(NCCCCCNS(=O)(=O)c1ccccc1)c1ccccc1 | 6 |
| Cc1cccc(N2CCN(C(=O)c3cc4ccccc4oc3=O)CC2)c1C | 0 |
| Oc1ccc(/C=C/c2cc(O)cc(O)c2)cc1 | 0 |
| COc1ccc(-c2nc3c(n2O)CCC/C3=N\O)cc1 | 0 |
| COc1cccc(C(=O)OCn2nnc3ccccc3c2=O)c1OC | 0 |
| CCOC(=O)c1ccc(NC(=O)CC2SC(=NC)N(C)C2=O)cc1 (stereo not given) | 2 |
| O=C(CN1C(=O)c2ccccc2S1(=O)=O)Nc1ccc(S(=O)(=O)N2CCCCCC2)cc1 | 6 |
| CN1CCN(C2=Nc3ccccc3Oc3ccc(Cl)cc32)CC1 | 4 |
| O=S(=O)(c1ccccc1)N1CCN(S(=O)(=O)c2ccccc2)C1 | 0 |
| Cc1cc(C(=O)COC(=O)CCc2nc3ccccc3s2)c(C)n1C | 0 |
| Cc1cc2c(c(=O)o1)C(C13C=CC(CC1)C3)C(C#N)=C(N)O2 (stereo not given) | 0 |
| COc1ccccc1N1CCN(C(=O)C(Cc2ccccc2)NC(=O)C2CCCCC2)CC1 (stereo not given) | 5 |
| O=C(Nc1ccc2c(c1)OCO2)c1cncc(Br)c1 | 8 |
| COc1ccc(-n2nc(C(=O)NCC(=O)NCC3CCCO3)c3ccccc3c2=O)cc1 (stereo not given) | 0 |
| CC(=O)Nc1ccc(OCC(O)Cn2nc(C)nc2C)cc1 (stereo not given) | 4 |
| COc1cc2[nH]c(=O)n(CCCCCC(=O)NCCCN3CCCC3=O)c(=O)c2cc1OC | 0 |
| COCc1ccccc1Cn1cnc2c1c(=O)n(C)c(=O)n2C | 3 |
| CCOC(=O)C(CCc1nnc(N)s1)C(=O)OCC | 4 |
| COc1ccc(NC(=O)CC2Oc3ccccc3NC2=O)cc1 (stereo not given) | 0 |
